# Measurements reported in PubChem BioAssay (NCI).
# This is part of a sample that, as a whole, favours compounds with a hit. Of some 83,000 tested, about 20% had one in any assay.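 Each cell line was grown in a 96-well plate and treated with one concentration of compound for 48 hours. Values below 10 were considered active.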 Active and inactive are the calls of the source.
# Tested on: SF-539 CNS
# Assay: NCI-60 one-dose screen, 48 h (100 = growth as untreated, 0 = no growth, -100 = all killed)
# Details: 10 µM unless noted
row,Compound,growth
1,CCOC(=O)CC1CSC(Nc2ccccc2)=N1 (stereo unspecified),105% (inactive)
2,O=S(=O)(Nc1cc(Sc2cccc3cccnc23)c(O)c2ccccc12)c1ccccc1,-9.98% (active)
3,COc1ccc(C(=O)c2cc3c(N)c(C(=O)Nc4ccccc4)sc3nc2C)cc1,-5.08% (active)
4,N=c1c(S(=O)(=O)c2ccccc2)cc2c(=O)n3ccccc3nc2n1CC1CCCO1 (stereo unspecified),95.6% (inactive)
5,CC(C)(C)c1cc(Cl)c(O)c(CNCCO)c1,107% (inactive)
6,CCN(CC)CCN1C(=O)c2c(c(C)c3c(oc4ccc(O)cc43)c2C)C1=O,-99.5% (active)
7,Fc1cccc(-c2ccc3c(c2)C2(CCNCC2)CN3)c1,98.8% (inactive)
8,C=CC(=O)Nc1ccc(Oc2nccc(Nc3nnc(-c4ccc(C)cc4)s3)n2)cc1,83.3% (inactive)
9,NC1(CO)COC(c2ccccc2)OC1 (stereo unspecified),109% (inactive)
10,CCNc1ccc(-c2nc3ccccc3n3cccc23)cc1,93.5% (inactive)
11,CC[N+]1(CC)CC[N+]2(CCCC(C)CC2)CC1 (stereo unspecified),99.2% (inactive)
12,N=C(N)c1ccc(-c2ccc(-c3ccccc3)s2)cc1,78.5% (inactive)
13,O=C(CSc1nc(-c2ccccc2)cc(=O)[nH]1)Nc1nc(-c2ccccc2)cs1,113% (inactive)
14,Cc1nnc(-c2ccc3c(c2)nc(/C=C/c2ccccc2)n3C2CCCCC2)o1,110% (inactive)
15,O=S(=O)(NCCNc1nccc(-c2c(-c3ccc(F)c(O)c3)nc3sccn23)n1)c1ccc(F)cc1,44.3% (inactive)
16,CCN(CC)CCCN1C(=O)c2c(c(C)c3c(oc4ccc(O)cc43)c2C)C1=O,1.71% (active)
17,CCCCCCCCCCCCCCCCCC1=NC(C)(C)CN1CC(C)O (stereo unspecified),19.9% (inactive)
18,C#CC#CC#CC#CC#CC#CC#CC#CCC1OC[C@H](COC(=O)O[C@@H](C(=O)O[C@H]2C[C@@]3(O)[C@@H](OC(=O)c4ccccc4)[C@@H]4[C@]5(OC(C)=O)CO[C@@H]5C[C@H](O)[C@@]4(C)C(=O)[C@H](OC(C)=O)C(=C2C)C3(C)C)[C@@H](NC(=O)c2ccccc2)c2ccccc2)O1 (stereo partly specified),8.47% (active)

row,Compound,growth
1,Cc1ccc(Cl)cc1NC(=O)c1sc2nc3c(cc2c1N)C(=O)CCC3,47.7% (inactive)
2,CC(=O)Oc1ccc(OC(C)=O)c2ccccc12,99.9% (inactive)
3,O=C(NNC(=O)c1nc2cc(F)ccc2n2cccc12)c1cnccn1,29.6% (inactive)
4,C[C@H](C(=O)N(CCc1ccc(Cl)c(Cl)c1)Cc1cncs1)[C@@H]1CC[C@H](C[C@H](C)n2cc(CN3CCC(c4ccc(Cl)cc4)CC3)nn2)O1,101% (inactive)
5,O=C(CC(=O)Nc1cccc(C(=O)O)c1)Nc1cccc(C(=O)O)c1,90.5% (inactive)
6,C=C1CC[C@@H]2C(C)(C)[C@@H](O)CC[C@@]2(C)[C@@H]1COc1ccc2ccc(=O)oc2c1,86.1% (inactive)
7,CCS/C(Nc1ccccc1)=C(\C#N)C(=O)Nc1ccc(OC)cc1,29.1% (inactive)
8,Nc1nc(NC(=O)Nc2ccc(C(=O)O)cc2)nn1-c1ccc(S(N)(=O)=O)cc1,95.9% (inactive)
9,N#Cc1c(-c2ccccc2)nc(SCc2nnc(-c3ccc(Cl)cc3)o2)[nH]c1=O,104% (inactive)
10,CCN(CC)c1ccc(/C=N/NC(=O)Cc2ccc(Nc3ccnc(C(F)(F)F)c3)cc2)c(O)c1,17.1% (inactive)
11,CC[C@]12C=CCN3CC[C@@]4(c5ccc(OC)cc5N(C)[C@H]4[C@@](O)(C(=O)OC)[C@@H]1OC(=O)CCC[P+](c1ccccc1)(c1ccccc1)c1ccccc1)[C@@H]32,16.2% (inactive)
12,Oc1c(CN2CCC(N3CCCCC3)CC2)cc(Cc2cc(CN3CCC(N4CCCCC4)CC3)c(O)c3ncccc23)c2cccnc12,-55.4% (active)
13,Nc1c(C(=O)Nc2cccc(Cl)c2)sc2nc3c(cc12)CCCC3,86.9% (inactive)
14,C=C(c1ccc(OC)c(/C=C/C(=O)c2ccc3c(c2)OCO3)c1)c1cc(OC)c(OC)c(OC)c1,-21.8% (active)
15,CCCCCN(CCCCC)CC(O)c1cc(C)c2ccc3cc(C(C)C)ccc3c2c1 (stereo unspecified),-78.3% (active)
16,O=C1/C=C/[C@@H](O)[C@@H]2C[C@@H](O)C[C@H]2/C=C/CCC[C@H](CCO)O1,31.7% (inactive)
17,CC(=O)/C(=C/c1ccc([N+](=O)[O-])cc1)C(=O)c1ccccc1,102% (inactive)
18,CC1(C)CC[C@]23CC[C@]4(C)[C@H](CC[C@@H]5[C@@]6(C)C/C(=C/c7ccncc7)C(=O)C(C)(C)[C@@H]6CC[C@]54C)[C@H]2[C@H]1OC3,58.7% (inactive)
